Source: PubChem BioAssay (EPA / NIEHS)
“And” between values parts separate entries of the source, which are not always exact repeats. Identical values can stand only once. Records with an inconclusive call do not appear. A structure can be active in one record and inactive in another. The source made the active and inactive calls. How the source made its calls, unless noted: active means hit-call score of the fitted dose curve at least 0.9, where 1 is the maximum; inactive means score below 0.9.

Legend:
[1] = target: human RAR-related Orphan Receptor beta (RORb), RORB (gene 6096) (UniProt Q92753); assay: ATG_RORb_TRANS: Attagene TRANS-FACTORIAL HepG2 Assay for human RAR-related Orphan Receptor beta (RORb) (AID 2283010; active means hit-call score of the fitted dose curve at least 0.9, where 1 is the maximum)
Chain of human RAR-related Orphan Receptor beta (RORb), RORB (gene 6096) (Q92753 whole entry, looked up, the tested form may be a part): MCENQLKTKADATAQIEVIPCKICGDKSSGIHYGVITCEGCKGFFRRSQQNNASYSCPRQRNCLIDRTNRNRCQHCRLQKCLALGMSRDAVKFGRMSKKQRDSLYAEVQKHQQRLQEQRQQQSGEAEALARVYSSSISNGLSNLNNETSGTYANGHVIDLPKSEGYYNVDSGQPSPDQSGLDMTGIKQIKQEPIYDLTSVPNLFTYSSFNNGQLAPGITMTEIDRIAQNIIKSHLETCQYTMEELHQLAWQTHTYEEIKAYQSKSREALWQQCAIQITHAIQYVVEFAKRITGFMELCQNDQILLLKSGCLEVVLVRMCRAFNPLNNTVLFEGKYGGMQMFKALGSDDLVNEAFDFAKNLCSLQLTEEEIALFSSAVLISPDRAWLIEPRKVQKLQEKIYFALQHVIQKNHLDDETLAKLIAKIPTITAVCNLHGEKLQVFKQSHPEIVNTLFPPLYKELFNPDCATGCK
Procedure, shortened: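 In this TRANS-format test, human HepG2 cells express chimeric NR-Gal4 fusion proteins driving GAL4-UAS reporters. After 24 h dosing, reporter transcripts are measured by fluorescent RT-PCR/capillary electrophoresis, with DMSO as negative control.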

[2] = target: human RAR-related Orphan Receptor gamma (RORg), RORC (gene 6097) (UniProt P51449); assay: ATG_RORg_TRANS: Attagene TRANS-FACTORIAL HepG2 Assay for human RAR-related Orphan Receptor gamma (RORg) (AID 2283011; active means hit-call score of the fitted dose curve at least 0.9, where 1 is the maximum)
Chain of human RAR-related Orphan Receptor gamma (RORg), RORC (gene 6097) (P51449 whole entry, looked up, the tested form may be a part): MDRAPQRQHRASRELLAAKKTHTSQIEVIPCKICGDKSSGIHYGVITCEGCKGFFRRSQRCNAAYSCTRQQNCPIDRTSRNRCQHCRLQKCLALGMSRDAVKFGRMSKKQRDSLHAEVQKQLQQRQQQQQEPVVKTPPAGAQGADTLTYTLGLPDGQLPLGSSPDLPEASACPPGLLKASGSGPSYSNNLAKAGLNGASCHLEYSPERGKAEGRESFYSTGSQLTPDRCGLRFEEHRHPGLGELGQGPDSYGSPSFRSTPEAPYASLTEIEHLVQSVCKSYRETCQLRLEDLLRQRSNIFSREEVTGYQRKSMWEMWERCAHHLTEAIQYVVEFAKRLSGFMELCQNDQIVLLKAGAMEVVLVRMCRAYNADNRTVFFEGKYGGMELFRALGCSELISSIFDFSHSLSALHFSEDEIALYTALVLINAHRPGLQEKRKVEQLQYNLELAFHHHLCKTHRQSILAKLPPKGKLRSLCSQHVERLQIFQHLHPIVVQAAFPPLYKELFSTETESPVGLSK
Procedure, shortened: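 First, HepG2 liver cells were transfected with GAL4-UAS-driven reporter constructs and the RORg-Gal4 fusion. Next, they were treated with chemical for 24 h. Finally, reporter mRNA was quantified by RT-PCR and capillary electrophoresis, with upward activity fitted against DMSO.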

[3] = target: Retinoic acid receptor RXR-alpha (Homo sapiens) (UniProt P19793); assay: ATG_RXRa_TRANS: Attagene TRANS-FACTORIAL HepG2 Assay for human Retinoid X Receptor alpha (RXRa) (AID 2283012; active means hit-call score of the fitted dose curve at least 0.9, where 1 is the maximum)
Chain of Retinoic acid receptor RXR-alpha (Homo sapiens) (P19793 whole entry, looked up, the tested form may be a part): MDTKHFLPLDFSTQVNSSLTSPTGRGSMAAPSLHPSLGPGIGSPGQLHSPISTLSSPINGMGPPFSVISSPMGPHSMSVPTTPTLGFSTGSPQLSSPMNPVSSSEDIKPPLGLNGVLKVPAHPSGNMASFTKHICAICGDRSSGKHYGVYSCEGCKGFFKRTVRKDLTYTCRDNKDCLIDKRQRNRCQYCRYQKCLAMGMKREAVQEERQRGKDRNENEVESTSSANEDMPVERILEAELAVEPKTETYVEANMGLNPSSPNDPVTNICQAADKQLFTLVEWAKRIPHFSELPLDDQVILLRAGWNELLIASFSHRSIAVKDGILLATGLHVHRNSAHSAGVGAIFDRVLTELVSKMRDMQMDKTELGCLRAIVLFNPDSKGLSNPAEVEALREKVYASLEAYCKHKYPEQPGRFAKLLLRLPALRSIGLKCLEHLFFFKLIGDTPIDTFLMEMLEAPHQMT
Procedure, shortened: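 Cells (HepG2) carried transiently transfected GAL4-responsive reporter units. Following a 24 h chemical incubation, reporter mRNA induction was read via RT-PCR fragment analysis; DMSO served as negative control and baseline.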

[4] = target: human Retinoid X Receptor beta (RXRb), RXRB (gene 6257) (UniProt P28702); assay: ATG_RXRb_TRANS: Attagene TRANS-FACTORIAL HepG2 Assay for human Retinoid X Receptor beta (RXRb) (AID 2283013; active means hit-call score of the fitted dose curve at least 0.9, where 1 is the maximum)
Chain of human Retinoid X Receptor beta (RXRb), RXRB (gene 6257) (P28702 whole entry, looked up): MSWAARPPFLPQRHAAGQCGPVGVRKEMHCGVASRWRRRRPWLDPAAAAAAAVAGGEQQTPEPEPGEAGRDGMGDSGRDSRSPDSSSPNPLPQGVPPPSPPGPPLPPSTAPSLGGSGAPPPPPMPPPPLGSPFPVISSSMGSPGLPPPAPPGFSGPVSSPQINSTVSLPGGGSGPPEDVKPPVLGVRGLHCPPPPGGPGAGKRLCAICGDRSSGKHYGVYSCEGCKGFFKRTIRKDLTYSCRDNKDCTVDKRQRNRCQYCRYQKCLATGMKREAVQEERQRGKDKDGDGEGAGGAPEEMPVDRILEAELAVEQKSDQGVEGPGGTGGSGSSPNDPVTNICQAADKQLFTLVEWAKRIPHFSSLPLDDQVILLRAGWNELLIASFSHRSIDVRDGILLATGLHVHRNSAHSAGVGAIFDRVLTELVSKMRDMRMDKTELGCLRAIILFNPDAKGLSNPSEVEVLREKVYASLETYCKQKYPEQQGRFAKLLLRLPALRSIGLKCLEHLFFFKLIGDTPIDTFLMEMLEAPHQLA
Procedure, shortened: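 Multiplexed TRANS reporter assay in HepG2; 24 h dosing; reporter mRNA by RT-PCR/CE fluorescence; gain-of-signal relative to DMSO.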

[5] = read-out: E-selectin (Homo sapiens) (UniProt P16581); assay: BSK_3C_Eselectin: BioMAP Diversity Plus: 3C Assay for Eselectin Biomarker Activity (AID 2283015); conditions: primary human endothelial cells (HUVEC); actives raise or lower the signal
Procedure, shortened: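 ELISA read-out of E-selectin on endothelial monolayers after 24 h chemical treatment. Human umbilical vein primary cells served as the system, with DMSO defining baseline activity for bidirectional fitting.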

[6] = read-out: Interleukin-1 alpha (IL1a), IL1A (gene 3552); assay: BSK_BE3C_IL1a: BioMAP Diversity Plus: BE3C Assay for Interleukin-1 alpha (IL1a) Biomarker Activity (AID 2283016); conditions: primary human bronchial epithelial cells; actives raise or lower the signal
Procedure, shortened: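 Cultures of primary human bronchial epithelial cells receive test chemical. After 24 h, IL-1a is quantified by ELISA, while parallel wells are fixed in TCA and SRB-stained for total protein. Changes in either direction are fitted relative to DMSO.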

[7] = read-out: Monocyte Chemoattractant Protein-1 (MCP1), CCL2 (gene 6347); assay: BSK_3C_MCP1: BioMAP Diversity Plus: 3C Assay for Monocyte Chemoattractant Protein-1 (MCP1) Biomarker Activity (AID 2283017); conditions: primary human endothelial cells (HUVEC); actives raise or lower the signal
Procedure, shortened: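 ELISA read-out of MCP-1 from human umbilical vein endothelial cell cultures harvested 24 h post-dosing. Gain or loss of signal was fitted relative to DMSO.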

[8] = read-out: Monocyte Chemoattractant Protein-1 (MCP1), CCL2 (gene 6347); assay: BSK_4H_MCP1: BioMAP Diversity Plus: 4H Assay for Monocyte Chemoattractant Protein-1 (MCP1) Biomarker Activity (AID 2283018); conditions: primary human endothelial cells (HUVEC); actives raise or lower the signal
Procedure, shortened: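 Readout: MCP-1 ELISA on compound-treated HUVEC, sampled 24 h post-dosing. Baseline and negative control DMSO; bidirectional fit. Overt toxicity checked alongside by sulforhodamine B protein staining at time of biomarker measurement.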

[9] = read-out: Human Leukocyte Antigen - DR isotype (HLADR), HLA-DRA (gene 3122); assay: BSK_3C_HLADR: BioMAP Diversity Plus: 3C Assay for Human Leukocyte Antigen - DR isotype (HLADR) Biomarker Activity (AID 2283019); conditions: primary human endothelial cells (HUVEC); actives raise or lower the signal
Procedure, shortened: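 ELISA readout of surface HLA-DR on human umbilical vein endothelium, taken 24 h after chemical treatment. Gain- and loss-of-signal were both fitted relative to DMSO.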

[10] = read-out: Interleukin-8 (IL8), CXCL8 (gene 3576); assay: BSK_3C_IL8: BioMAP Diversity Plus: 3C Assay for Interleukin-8 (IL8) Biomarker Activity (AID 2283020); conditions: primary human endothelial cells (HUVEC); actives raise or lower the signal
Procedure, shortened: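 Human vascular endothelial cells (umbilical vein) in the 3C system; IL-8 level detected by ELISA at 24 h post-dose, with DMSO as baseline.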

[11] = target: human Vitamin D Receptor (VDR), VDR (gene 7421) (UniProt P11473); assay: ATG_VDR_TRANS: Attagene TRANS-FACTORIAL HepG2 Assay for human Vitamin D Receptor (VDR) (AID 2283022; active means hit-call score of the fitted dose curve at least 0.9, where 1 is the maximum)
Chain of human Vitamin D Receptor (VDR), VDR (gene 7421) (P11473 whole entry, looked up, the tested form may be a part): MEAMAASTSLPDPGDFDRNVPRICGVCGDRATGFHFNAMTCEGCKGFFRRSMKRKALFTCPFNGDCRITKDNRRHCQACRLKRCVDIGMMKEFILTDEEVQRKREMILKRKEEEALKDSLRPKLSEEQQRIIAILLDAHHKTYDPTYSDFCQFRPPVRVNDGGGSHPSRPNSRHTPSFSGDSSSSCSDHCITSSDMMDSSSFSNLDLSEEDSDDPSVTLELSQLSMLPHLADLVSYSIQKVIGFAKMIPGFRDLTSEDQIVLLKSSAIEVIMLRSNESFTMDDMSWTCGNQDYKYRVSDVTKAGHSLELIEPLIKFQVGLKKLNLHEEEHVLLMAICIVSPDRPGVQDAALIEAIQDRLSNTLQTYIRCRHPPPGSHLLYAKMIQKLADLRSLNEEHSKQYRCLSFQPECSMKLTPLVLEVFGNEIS
Procedure, shortened: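 Steps: transfect HepG2 with GAL4-UAS-driven reporter constructs; dose compounds 24 h; isolate RNA, reverse-transcribe, PCR-amplify with 6-FAM-labelled primer extension and HpaI digestion; quantify fragments by capillary electrophoresis relative to DMSO.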

[12] = BSK_3C_SRB: Viability Assessment in the BioMAP Diversity Plus: 3C Assay (AID 2283023); conditions: primary human endothelial cells (HUVEC);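 further: fitted both ways against DMSO so a hit may be signal rise or drop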
Procedure, shortened: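 Absorbance at 560 nm of sulforhodamine B-stained (0.1%) total protein served as a cytotoxicity readout in human umbilical vein endothelial cells, 24 h after chemical treatment. Signal was fitted bidirectionally relative to DMSO.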

[13] = read-out: Matrix Metallopeptidase 1 (MMP1), MMP1 (gene 4312); assay: BSK_BE3C_MMP1: BioMAP Diversity Plus: BE3C Assay for Matrix Metallopeptidase 1 (MMP1) Biomarker Activity (AID 2283024); conditions: primary human bronchial epithelial cells; actives raise or lower the signal
Procedure, shortened: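 Dose cells, wait 24 h, run MMP1 ELISA; cells are human bronchial epithelial primaries. Both increases and decreases relative to DMSO counted.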

[14] = BSK_3C_Vis: BioMAP Diversity Plus: 3C Assay for Morphology Visualization (AID 2283025); conditions: primary human endothelial cells (HUVEC);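 further: fitted both ways so gain or loss versus DMSO counts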;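 on AC50: light microscopy image of cell morphology used as background control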
Procedure, shortened: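 Endothelial cells from human umbilical vein were treated with test chemicals for 24 h and inspected by light microscopy for changes in cell conformation.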

[15] = read-out: Pselectin, SELP (gene 6403); assay: BSK_4H_Pselectin: BioMAP Diversity Plus: 4H Assay for Pselectin Biomarker Activity (AID 2283026); conditions: primary human endothelial cells (HUVEC); actives raise or lower the signal
Procedure, shortened: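 Human vascular endothelium from umbilical vein; P-selectin measured by ELISA at 24 h post-dose, with cytotoxicity checked by sulforhodamine B total-protein staining in parallel cultures (0.1% SRB after 10% TCA fixation, read at 560 nm).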

[16] = BSK_4H_SRB: Viability Assessment in the BioMAP Diversity Plus: 4H Assay (AID 2283027); conditions: primary human endothelial cells (HUVEC);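 further: cells exposed to compound for 24 h before staining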;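 on AC50: curves fitted both ways versus DMSO so AC50 may be loss or gain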
Procedure, shortened: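 Absorbance at 560 nm of SRB-stained total protein served as the viability read-out in confluent primary human umbilical vein endothelium 24 h after chemical treatment. Curves were fitted bidirectionally against DMSO as negative control.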

[17] = BSK_BE3C_SRB: Viability Assessment in the BioMAP Diversity Plus: BE3C Assay (AID 2283028); conditions: primary human bronchial epithelial cells;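 on AC50: fitted both ways so AC50 may mark signal gain or loss versus DMSO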
Procedure, shortened: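 Cells (human bronchial epithelial, primary) are treated with chemicals, and after 24 h the parallel cultures are fixed in 10% TCA. These are then stained with 0.1% SRB and read at 560 nm. Gain or loss of signal is fitted relative to DMSO.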

[18] = read-out: Thrombomodulin, THBD (gene 7056); assay: BSK_3C_Thrombomodulin: BioMAP Diversity Plus: 3C Assay for Thrombomodulin Biomarker Activity (AID 2283029); conditions: primary human endothelial cells (HUVEC); actives raise or lower the signal
Procedure, shortened: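 Thrombomodulin ELISA, human primary HUVEC, 24 h post-dose; data fitted in both directions relative to DMSO.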

[19] = read-out: Urokinase-type plasminogen activator receptor (uPAR), PLAUR (gene 5329); assay: BSK_4H_uPAR: BioMAP Diversity Plus: 4H Assay for Urokinase-type plasminogen activator receptor (uPAR) Biomarker Activity (AID 2283030); conditions: primary human endothelial cells (HUVEC); actives raise or lower the signal
Procedure, shortened: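 Cell-surface uPAR ELISA signal, measured 24 h after dosing human umbilical vein endothelial cells, was analyzed with bidirectional fitting relative to DMSO. Parallel SRB staining of total protein tracked overt cytotoxicity.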

[20] = read-out: Monokine induced gamma interferon (MIG), CXCL9 (gene 4283); assay: BSK_3C_MIG: BioMAP Diversity Plus: 3C Assay for Monokine induced gamma interferon (MIG) Biomarker Activity (AID 2283021); conditions: primary human endothelial cells (HUVEC); actives raise or lower the signal;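 on AC50: MIG protein level measured by immunoassay in the treated endothelial cultures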
Procedure, shortened: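 After 24 h of treatment, human umbilical vein endothelial cultures (3C system) had their MIG biomarker level determined by ELISA, with DMSO serving as negative control.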

Measured: AC50

Chain of E-selectin (Homo sapiens) (P16581 whole entry, looked up): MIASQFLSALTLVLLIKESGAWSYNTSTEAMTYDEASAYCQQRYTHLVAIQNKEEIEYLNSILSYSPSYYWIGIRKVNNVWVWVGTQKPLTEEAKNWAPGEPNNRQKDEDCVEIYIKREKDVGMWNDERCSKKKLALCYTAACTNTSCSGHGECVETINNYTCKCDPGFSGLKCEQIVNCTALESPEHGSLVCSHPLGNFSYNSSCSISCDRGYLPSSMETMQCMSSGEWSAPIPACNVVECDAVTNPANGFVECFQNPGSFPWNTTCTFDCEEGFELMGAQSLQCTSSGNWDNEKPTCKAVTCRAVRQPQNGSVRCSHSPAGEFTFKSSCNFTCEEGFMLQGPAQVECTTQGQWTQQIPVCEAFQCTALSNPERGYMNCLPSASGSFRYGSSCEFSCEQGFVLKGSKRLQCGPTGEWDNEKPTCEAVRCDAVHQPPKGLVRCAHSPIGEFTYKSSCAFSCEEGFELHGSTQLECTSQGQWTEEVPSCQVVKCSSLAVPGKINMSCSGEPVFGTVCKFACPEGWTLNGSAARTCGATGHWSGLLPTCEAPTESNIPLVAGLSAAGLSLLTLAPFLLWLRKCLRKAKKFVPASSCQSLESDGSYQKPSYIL

CCS(=O)(=O)c1cccnc1S(=O)(=O)NC(=O)Nc1nc(OC)cc(OC)n1
not listed: [20]
inactive: all other assays above

CNC(=O)/C=C(\C)OP(=O)(OC)OC
not listed: [2] | [18] | [20]
inactive: all other assays above

O=[N+]([O-])c1c(Cl)c(Cl)c(Cl)c(Cl)c1Cl
active: [9] 36.9 µM | [12] 30.9 µM | [14] 37.5 µM
not listed: [11] | [18] | [20]
inactive: all other assays above

Cc1cc(C)nc(NC(=O)NS(=O)(=O)c2ccccc2C(=O)OC2COC2)n1
not listed: [2] | [3] | [18] | [20]
inactive: all other assays above

O=C1c2ccccc2C(=O)N1SC(Cl)(Cl)Cl
active: [6] 32 µM | [13] 34.9 µM | [17] 31.8 µM
not listed: [2]
inactive: all other assays above

N#Cc1c(Cl)c(Cl)c(Cl)c(C#N)c1Cl
active: [5] 1.46 µM | [6] 2.48 µM | [7] 1.98 µM | [8] 1.48 µM | [9] 0.166 µM | [10] 1.67 µM | [12] 2.14 µM | [13] 4.1 µM | [14] 0.468 µM | [15] 911 nM | [16] 1.96 µM | [17] 1.72 µM | [18] 148 nM | [19] 1.81 µM
inactive: [1] | [2] | [3] | [4] | [11]

COC(=O)c1ccccc1CS(=O)(=O)NC(=O)Nc1nc(OC)cc(OC)n1
not listed: [2] | [18] | [20]
inactive: all other assays above

CC(C)(C)C(O)C(Oc1ccc(Cl)cc1)n1cncn1 (stereo not drawn)
inactive: [1] | [2] | [3] | [4] | [5] | [6] | [7] | [8] | [9] | [10] | [11] | [12] | [13] | [14] | [15] | [16] | [17] | [19]
active: [5] 3.36 µM | [9] 5.49 µM

CCC(C)(NC(=O)c1cc(Cl)c(C)c(Cl)c1)C(=O)CCl (stereo not drawn)
active: [5] 8.28 µM | [6] 33.8 µM | [7] 21.1 µM | [8] 13.8 µM | [9] 3.57 µM | [20] 14.1 µM | [12] 12.2 µM | [13] 27 µM | [14] 7.99 µM | [15] 12000 nM | [16] 27.3 µM | [17] 16.5 µM | [19] 26.1 µM
inactive: [1] | [2] | [3] | [4] | [10]

COP(=S)(OC)Oc1ccc(SC)c(C)c1
active: [6] 5.15 µM | [13] 3.97 µM | [16] 5.31 µM | [17] 23.2 µM
not listed: [2] | [12] | [18] | [20]
inactive: all other assays above
